Measurements published in PubChem BioAssay (NCI).
The panel holds about 83,000 compounds, 20% with a hit somewhere; the sample as a whole holds those more often.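 Activity criterion: percent growth below 10, measured after cells in 96-well plates were exposed to a single compound concentration for 48 hours.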 A number with no mark means an inactive call.

System: NCI-H322M lung
Assay: NCI-60 one-dose screen, 48 h (100 = growth as untreated, 0 = no growth, -100 = all killed)
Settings: 10 µM unless noted

Structure (SMILES)	growth [%]
CC(C)(C)n1cc(-c2ccnc(NCCCNS(=O)(=O)c3cccc(F)c3)c2)c(-c2cccc(O)c2)n1	58.6
Cc1ccc(N2CCN(C(C)C(N)=O)CC2)cc1 (centres undefined)	116
NC(N)=N/N=C/c1ccc(-c2ccc(-c3cc(Cl)cc(Cl)c3)s2)cc1	72.6
Cc1ccc2nc(-c3cc4c([nH]c5ccccc54)c(-c4ccc(F)c(F)c4)n3)[nH]c2c1	103
CNc1ccc(Br)c2c1C(=O)c1ccccc1C2=O	110
O=C(O)c1cn(C2CC2)c2cc(N3CCN(C(=O)/C=C/c4ccc(Cl)cc4)CC3)c(F)cc2c1=O	71.5
CCC1=CCC[C@@]2(C)CCC[C@@]3(C)CCCC(C)(C)[C@]1([O-])[O+]32	116
O=c1[nH]c(-c2ccccc2)nc(CN2CCCCC2)c1O	136
Cc1ccc(Nc2nnc(-c3ccc(Cl)cc3)o2)c(C)c1	102
O=C(N/N=C/C=C\c1ccccc1)C(=O)N/N=C/C=C/c1ccccc1	123
COc1cc(-c2nc(N=Nc3c(O)[nH]c4ccc(Br)cc34)[nH]c(=O)c2C#N)cc(OC)c1OC	99.4
O=C(NNC(=O)N1c2ccccc2C=Cc2ccccc21)c1ccc2ccccc2c1	99
COc1cccc(-c2nc3sccn3c2-c2ccnc(NCCCNS(=O)(=O)c3ccc(C(F)(F)F)cc3)c2)c1	79.4
c1cc(C2=N[C@@H]3c4ccccc4C[C@@H]3O2)nc(C2=N[C@@H]3c4ccccc4C[C@@H]3O2)c1	107
